Screens (PubChem)
sdo1 growth: sdo1-depleted yeast growth rescue; S. cerevisiae sdo1-depleted JHY4D growth rescue, OD600 30 h; active compounds read high; pdr5 snq2 efflux-pump mutant strain; z-score at 10 µM; 140,000 compounds, 0.21% hits; AID 817;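 active = z-score above 3 at both the 24 hr and the 30 hr optical density reads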;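 note: z-score against mean and SD of all compound wells on the same plate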
Measles CPE: protection of cells from measles virus; Measles virus-infected cells, CPE protection, absorbance; protection (pct of control), % at 4 µM; 140,000 compounds, 1.5% hits; AID 841; in the data active = protection mostly above about 24%, no sharp cut-off; inactive = mostly below about 26%
ROMK primary: human ROMK K+ channel modulation, primary screen. Tet-inducible ROMK, thallium flux fluorescence; actives lie on both sides. B-score at 10 µM. 130,000 compounds, 2% hits;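 active = signal ratio slope over the read window, or its plate-corrected B-score, at least 3 SD from the plate mean, either direction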;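 note: B-score of the F/F0 ratio slope over 7 to 12 s after thallium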
Target sequence (P48048 whole entry, looked up): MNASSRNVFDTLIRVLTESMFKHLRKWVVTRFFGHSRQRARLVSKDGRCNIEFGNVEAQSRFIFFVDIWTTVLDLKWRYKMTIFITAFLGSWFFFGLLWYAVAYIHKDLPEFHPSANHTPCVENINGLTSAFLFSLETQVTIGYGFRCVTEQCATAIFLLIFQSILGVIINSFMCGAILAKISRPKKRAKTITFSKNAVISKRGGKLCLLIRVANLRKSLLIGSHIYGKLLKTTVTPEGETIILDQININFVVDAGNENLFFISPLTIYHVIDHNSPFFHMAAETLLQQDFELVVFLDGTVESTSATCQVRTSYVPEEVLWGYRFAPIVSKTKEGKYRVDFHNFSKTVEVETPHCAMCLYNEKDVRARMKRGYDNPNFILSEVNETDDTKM
INS promoter inh: TRM-6 insulin promoter activity inhibition; TRM-6 cells (human fetal islet line), insulin promoter-eGFP reporter, imaging; reporter expression induced with tamoxifen; inhibition, % at 2 µM; 130,000 compounds, 0.9% hits; AID 1273;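 active = inhibition above the mean plus 3 SD, with well images judged a real hit on visual review, cut at about 60% in these data, passing the limit was not always enough; inconclusive = inhibition over the cutoff but images rejected on review; inactive = inhibition not above the cutoff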
* = called active by the depositor; ? = inconclusive; nt = no result given. The list is not random: actives were taken first. Their share in the collection is about 3%.

SMILES	sdo1 growth	Measles CPE	ROMK primary	INS promoter inh
CC(C)C(NS(=O)(=O)c1cccc2nsnc12)C(=O)Nc1nccs1 (configuration not stated)	nt	nt	0.0318	nt
Cc1ccc(C(=O)NC(=S)Nc2nc(-c3cccc([N+](=O)[O-])c3)cs2)c(Cl)c1	nt	nt	nt	85.7*
CCN(CC)C(=O)Nc1ccc(C(=O)OC)cc1	0.59	6.0	-0.565	83.3*
CCN(CC)S(=O)(=O)c1ccc(N=NC2=C(O)CCCC2=O)cc1	-0.16	34.0*	nt	nt
COc1ccc(CCNC(=O)c2ccc(CN3CCC(Cc4ccccc4)CC3)cc2)cc1	-1.5	12.1	nt	9.4
N#CC(C#N)=C1CCc2ccccc2N1	1.09	58.8*	0.00492	56.2
O=C1/C(=C/c2cccnc2)Oc2cc(OS(=O)(=O)c3ccc(F)cc3)ccc21	-1.73	20.4	-0.164	33.3
Cc1ccc(C2CC(c3ccc(Cl)cc3)=NNC2=O)cc1 (configuration not stated)	0.07	49.0*	-2.07	nt
O=C1CC(c2ccccc2)n2nc(N3C(=O)CCC3=O)nc2N1 (configuration not stated)	0.35	52.0*	nt	nt
CCOC(=O)Cc1csc(/C(=N/O)C(N)=O)n1	0.5	32.8*	2.89	-9.5
C=C(C)c1cccc(C(C)(C)NC(=O)N2CCN(C/C=C/c3ccccc3)CC2)c1	-1.02	3.1	nt	-29.7
CC(C)CCn1c(Oc2ccccc2Cl)nc2c1c(=O)n(C)c(=O)n2C	0.94	49.2*	nt	10.3
OCCNc1nc2ccccc2n1CCN1CCCCC1	2.24	46.7*	-0.26	5.6
Cc1csc(SCC(=O)NC(=O)NCCC(C)C)n1	nt	nt	0.576	nt
Cc1cc(C)cc(CC(Cc2nc3ccccc3[nH]2)c2nc3ccccc3[nH]2)c1 (configuration not stated)	-0.68	36.5*	nt	3.9
CN(Cc1ccccc1NS(=O)(=O)c1ccc(Cl)cc1)C1CCCCC1	nt	nt	-1.08	-26.7
CCOc1ccccc1N(CC(=O)Nc1ccc2c(c1)OCCO2)S(C)(=O)=O	0.05	7.6	nt	81.8*
CCOc1ccc(NC(=O)Nc2ccc3c(c2)N(C)C(=O)CS3)cc1	-0.31	41.1*	nt	-14.3
CCOC(=O)c1sc(-c2ccccc2)cc1N	-0.49	7.5	0.778	22.2
CCCCCNC(=O)CSC1=N/C(=C\c2ccc(Cl)c(Cl)c2)C(=O)N1CC	0.28	41.3*	-0.301	nt
Cn1ncc(Br)c1C(=O)OCC(=O)Nc1nc(-c2ccccc2)cs1	-0.93	35.2*	nt	9.1
COc1ccc(C2CC23N=C(c2ccccc2)OC3=O)cc1 (configuration not stated)	-0.57	43.5*	nt	33.3
O=C(CCSc1nnc(-c2ccncc2)o1)Nc1cccc2ccccc12	-0.37	9.2	nt	0.0
CCOc1cc(C(=O)Nc2ccc(NC(C)=O)cc2)ccc1OCC(=O)N1CCCCC1	0.64	5.8	0.00342	-30.0
Cc1cc(NC(=O)COC(=O)[C@H](Cc2c[nH]c3ccccc23)NC(=O)c2ccc(F)cc2)no1	0.13	20.9	nt	45.7
SMILES	sdo1 growth	Measles CPE	ROMK primary	INS promoter inh
c1ccc(CSc2ccc(-c3cccs3)nn2)cc1	0.26	27.7*	nt	41.9
CC12CCC(C(=O)NCc3ccccc3Cl)(CC1=O)C2(C)C (configuration not stated)	nt	nt	1.37	-95.0
COc1cccc(-n2c([S-])c(C(=O)Nc3ccc(C(F)(F)F)cc3)[n+]3ccccc23)c1	nt	nt	-0.0614	nt
CC(=O)c1cccc(CN2CCN(CC(C)C)C(CCO)C2)c1 (configuration not stated)	nt	nt	1.98	nt
O=C(Cn1cnc2c(nnn2-c2ccccc2)c1=O)N1CCCc2ccccc21	0.34	53.1*	nt	-28.6
O=C(NCc1ccco1)c1ccc(C(F)(F)F)cc1	nt	nt	0.809	77.8*
Cc1nc2cc(C(F)(F)F)ccc2n1C	nt	nt	-0.651	75.0*
CC(C)(C)SCCNC(=O)CN(c1ccccc1)S(=O)(=O)c1ccccc1	nt	nt	nt	-94.1
CC(Nc1nc(N2CCCCC2)nc2ccccc12)c1ccccc1 (configuration not stated)	-1.08	7.6	nt	-71.4
N/C(=N\c1nc2c(c(=O)[nH]1)CCCC2)Nc1ccccc1	0.18	4.2	-1.8	14.3
CCCOc1ccc(C(=O)N2CCCC2C(=O)O)cc1 (configuration not stated)	-0.07	23.3	0.329	-27.3
Cc1ccc(C2NC(=O)Cc3ccccc32)cc1 (configuration not stated)	1.13	2.7	-0.572	29.0
CCOc1ccc2nc(/N=C/c3c(C)[nH]n(-c4ccc(C)cc4)c3=O)sc2c1	0.33	7.0	0.262	20.0
CCCCCn1c(CN2CC(C)OC(C)C2)nc2c1c(=O)n(C)c(=O)n2C (configuration not stated)	nt	nt	nt	10.0
